# From article PMC7819943, “Rice protein-binding microarrays: a tool to detect cis-acting elements near promoter regions in rice”
# Over roughly 68,000 sequences, “fluorescence intensity (a.u.)” has its median near 9,100; the highest 2% begin near 16,000. This is one part of a sample in which the highest values are shown more often than they occur.
# Target: OsWRKY34 (Oryza sativa, UniProt Q0JBA9 1-250)
# Test: protein-binding microarray (RPBM); PBS, 2% BSA, 51.3 ng/ul salmon testes DNA, 50 uM zinc acetate, 200 nM TF, 25 C, 1 h; high values mean tight binding
# Details: protein: recombinant; tags: N-terminal polyhistidine and DsRed monomer fusion (pET32a); label: CyDye5-dUTP incorporated in the synthesized complementary strand; 3' TTTTT single-stranded linker to array surface; dsDNA, one strand shown
# How it was run: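 A custom Agilent array was converted to double-stranded form by primer extension with Cy5-dUTP and blocked with 2% BSA. Protein at 200 nM in PBS with 2% BSA, salmon testes DNA and 50 µM zinc acetate was applied for 1 h at 25 °C, followed by washing. The proteins were polyhistidine–DsRed N-terminal fusions of transcription factors, expressed in E. coli BL21-CodonPlus and Ni–NTA-purified. The binding signal is per-feature fluorescence intensity (arbitrary units) from an Axon 4000B scanner.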
# Sequence of OsWRKY34 (Q0JBA9 entry or part of it): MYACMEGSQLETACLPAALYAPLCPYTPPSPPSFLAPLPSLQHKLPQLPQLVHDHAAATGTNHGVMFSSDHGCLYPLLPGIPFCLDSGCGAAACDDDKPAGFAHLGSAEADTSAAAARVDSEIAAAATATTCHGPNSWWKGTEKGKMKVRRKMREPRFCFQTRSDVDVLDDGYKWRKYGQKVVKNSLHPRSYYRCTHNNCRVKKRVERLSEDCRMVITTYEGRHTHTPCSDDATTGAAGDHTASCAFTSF
row,Sequence,binding signal
1,CTTTCCTTTCTTTGTTTTTTATCTTTGTTTTCTTTCTTCCCGGAGTCACCTAGTGCAG,11800 fluorescence intensity (a.u.)
2,TGTCACATTCGTCTCCGGTCCGTACGTTGCTGTATTTTAGCGGAGTCACCTAGTGCAG,17100 fluorescence intensity (a.u.)
3,GTCTTCTCTGTTCTTCTTCAGATGGCGAAAGCTCTCACCACGGAGTCACCTAGTGCAG,10400 fluorescence intensity (a.u.)
4,TTTTCTTTCTTTTTCTTTTTTTTTATCGTTTTGTTCTTCTCGGAGTCACCTAGTGCAG,10500 fluorescence intensity (a.u.)
5,ACCCACCATGCCACCCCACTCCTTCTTTAAACTTGTAAACCGGAGTCACCTAGTGCAG,9480 fluorescence intensity (a.u.)
6,TTGGTTTGTATTGCGTTGTTTTGCACTTTTGTTTGTTGTGCGGAGTCACCTAGTGCAG,8300 fluorescence intensity (a.u.)
7,GGAGCTAGTCCAACCTACCGCAGTCACACCACCCCGCTATCGGAGTCACCTAGTGCAG,9270 fluorescence intensity (a.u.)
8,TCCGTCCCTAAATATTTGACGCCGTTGACTTTTTAACACACGGAGTCACCTAGTGCAG,35700 fluorescence intensity (a.u.)
9,TATGACGTCGTTGACTTTTTAACCAACGTTTGACCATCGTCGGAGTCACCTAGTGCAG,32900 fluorescence intensity (a.u.)
10,TGTCTTGGTCTTGTGGCGTTTATTGTTGCCGTCTGAGCGACGGAGTCACCTAGTGCAG,11000 fluorescence intensity (a.u.)
11,TCTCCTATCCAGTTGGATTCCCAAAATTTCGCCTTTCGTCCGGAGTCACCTAGTGCAG,8070 fluorescence intensity (a.u.)
12,GGGTTTTGCTTTTGCTGTTGTCTTGGGCTTGGGCCTTTGCCGGAGTCACCTAGTGCAG,8660 fluorescence intensity (a.u.)
13,ACACTCTATTAAGAGGATCCGTTTCATTTTTTGTTCCATCCGGAGTCACCTAGTGCAG,8760 fluorescence intensity (a.u.)
14,GTCGTTGATTTTTTTAAAAATGTTTAACCGTTCGTTTTATCGGAGTCACCTAGTGCAG,8170 fluorescence intensity (a.u.)
15,TAGATAACGTCATTGACTTTTTCTCACATATTTGACCATTCGGAGTCACCTAGTGCAG,12400 fluorescence intensity (a.u.)
16,TCCTATCCCTACGAGCACTTCCGAAATATTGGACTGACATCGGAGTCACCTAGTGCAG,8370 fluorescence intensity (a.u.)
17,CTTCTCTTACCTCGGTGGGTGCTTAATGTGCTGGTTTGAACGGAGTCACCTAGTGCAG,8740 fluorescence intensity (a.u.)
18,GATTGGTTGTTTGTTCTGTTTTGGACATGCTTGTTAATTACGGAGTCACCTAGTGCAG,17100 fluorescence intensity (a.u.)
19,ATATTTTCCGCCTACCCTGTACGCACGTTTATATACACAACGGAGTCACCTAGTGCAG,9400 fluorescence intensity (a.u.)
20,ACTATTACTACCTCAGTTTTGAAATGTATGACGTTGACTTCGGAGTCACCTAGTGCAG,11000 fluorescence intensity (a.u.)
21,GGTGGTGGTGGTGGTGCCGGAGCTGGGGAGAAGAGGAGGACGGAGTCACCTAGTGCAG,9350 fluorescence intensity (a.u.)
22,CGGTCTTTGCCAAATTCCCACTCCGCTTGGCTTTCTGGCCCGGAGTCACCTAGTGCAG,8250 fluorescence intensity (a.u.)

row,Sequence,binding signal
1,CGAACGGTTTAACATATTTAAAAAAGTCAACGGCGTCAAACGGAGTCACCTAGTGCAG,8310 fluorescence intensity (a.u.)
2,GTGGGGATTGGGTAGGAGAAGGAGTGGGGAATTAGGTTAGCGGAGTCACCTAGTGCAG,12200 fluorescence intensity (a.u.)
3,ACGCCATTGACTTTTTAGCAGATGTTTGACCGTTCGTTTTCGGAGTCACCTAGTGCAG,20700 fluorescence intensity (a.u.)
4,GGGTTCACCACCAAACTCGCCACCTATAAACGCTCCTCGCCGGAGTCACCTAGTGCAG,9030 fluorescence intensity (a.u.)
5,GCAGCCCTCAATTTCTATGGCGATCGCCTCTGCTTCGTCGCGGAGTCACCTAGTGCAG,8440 fluorescence intensity (a.u.)
6,TTGGGGAGGATTTTTTCTTTTCATTTCATAATTAATTTCCCGGAGTCACCTAGTGCAG,11400 fluorescence intensity (a.u.)
7,TCTTGTGCAGGGGTTGATTTTTCAGTGTATAGGGGTATGACGGAGTCACCTAGTGCAG,16800 fluorescence intensity (a.u.)
8,CTTTAATAGTATAGCCAACTACTACCTCGGAATCACCTATCGGAGTCACCTAGTGCAG,20300 fluorescence intensity (a.u.)
9,GCCGTCTTTGCTTGATAGTCTTCGCCATGGGGACTTTGTCCGGAGTCACCTAGTGCAG,8210 fluorescence intensity (a.u.)
10,CGTATTTTAATATATGACGCCGTTGACTTTTTATTAACGACGGAGTCACCTAGTGCAG,23200 fluorescence intensity (a.u.)
11,ATATATATATATATATATGTGTGTATATATATATATATATCGGAGTCACCTAGTGCAG,8920 fluorescence intensity (a.u.)
12,TACTGCAACTCTGCAAGCACATTGATCAATCGATCAATCCCGGAGTCACCTAGTGCAG,8450 fluorescence intensity (a.u.)
13,CTATACTCACCCACTTGCCAATTTGCCATTGCCAACACCTCGGAGTCACCTAGTGCAG,9100 fluorescence intensity (a.u.)
14,CCCGGCCCATCTCTCTGGCTCGCACTCCGCCTCCGCCACCCGGAGTCACCTAGTGCAG,10500 fluorescence intensity (a.u.)
15,ATACCGTGATTGGGATTACCTGTGACCTTGCCTATTTGACCGGAGTCACCTAGTGCAG,9120 fluorescence intensity (a.u.)
16,CTAATTAGTACTGCAATTTTGGGTCCTTGGGTTGTTAGAACGGAGTCACCTAGTGCAG,16900 fluorescence intensity (a.u.)
17,TTTGTTTTGAGCCGAACAAATCGGTAGTCAGTGGGCGGGGCGGAGTCACCTAGTGCAG,11900 fluorescence intensity (a.u.)
18,TCTCAGCGGCCCGAACCTGTCTACGTCGCCCGTGTCTTGTCGGAGTCACCTAGTGCAG,11200 fluorescence intensity (a.u.)
19,TTCTCTGTTTCTTCTGCCTTCACCACCTGCTCCACATTTTCGGAGTCACCTAGTGCAG,10900 fluorescence intensity (a.u.)
20,ATTGGATGTTAAGTTGTGTTTTTGCTGTTTCATGGTTTTACGGAGTCACCTAGTGCAG,11400 fluorescence intensity (a.u.)
21,TCGGTTTGTTTTTTTCCGGTTTATCTTCTTTCGGTTTTTTCGGAGTCACCTAGTGCAG,18500 fluorescence intensity (a.u.)
22,GAGGTGGCTGGAGTGGGGTTTAGTGTTGGTTGTTAGGGATCGGAGTCACCTAGTGCAG,13500 fluorescence intensity (a.u.)

row,Sequence,binding signal
1,TCGCAGCAGCTGTTTTACCGGCTAGTTTTTTGCACACATCCGGAGTCACCTAGTGCAG,8600 fluorescence intensity (a.u.)
2,ACTGTCGTGCCACAGTGGACGTGTGCGGCAGGTGAAGCACCGGAGTCACCTAGTGCAG,49100 fluorescence intensity (a.u.)
3,TTGACCAACGTTTAACCATTCGTTTCATTTAATTTTTTTTCGGAGTCACCTAGTGCAG,10800 fluorescence intensity (a.u.)
4,ACATAACCCCGTCATCTCGGCGACCCTCTCTCGTGGTCGCCGGAGTCACCTAGTGCAG,8540 fluorescence intensity (a.u.)
5,GGTTTTTTCGGTTTTCGGTTGTCAGTTCGGTTTCTGTTTTCGGAGTCACCTAGTGCAG,15400 fluorescence intensity (a.u.)
6,TTGGGAGGGAGAGTGGTAAAGGGTGCTGGGGCTTTGGCTGCGGAGTCACCTAGTGCAG,8840 fluorescence intensity (a.u.)
7,GCTTGCTTGCTTGTTGCTTCCATTCCATTCCATTCCACACCGGAGTCACCTAGTGCAG,10400 fluorescence intensity (a.u.)
8,CCACTGACTACTGATGGGTGTGTTGATAGTGTTTTGTCAGCGGAGTCACCTAGTGCAG,8870 fluorescence intensity (a.u.)
9,CTTTTCATCTTCTTGACGACTTGGTTGTTTGATTCATTTACGGAGTCACCTAGTGCAG,8830 fluorescence intensity (a.u.)
10,CCTTCCGTTTGACACTGTTGACTTTTTTAAATATGTTTGACGGAGTCACCTAGTGCAG,16100 fluorescence intensity (a.u.)
11,GCGTTTTTGTCTCTCTGCTCTCTGCTGCTGCTGCTGGGTCCGGAGTCACCTAGTGCAG,11300 fluorescence intensity (a.u.)
12,TCTCTTTTCTTTTCTTTCTTTTTATTTTGTTGTTCCTTTACGGAGTCACCTAGTGCAG,12600 fluorescence intensity (a.u.)
13,AGCTGCCACAAGCCGAAGGCACGTTGACTTAAAAGAAGCCCGGAGTCACCTAGTGCAG,10700 fluorescence intensity (a.u.)
14,TTGTTTTCTACTCCTAATACTCTTTTGTCTGTCTCATCTGCGGAGTCACCTAGTGCAG,12400 fluorescence intensity (a.u.)
15,ACTGCTGCTGCATCGGCGCCTTCACCAAGATGTCAACGGACGGAGTCACCTAGTGCAG,8350 fluorescence intensity (a.u.)
16,GCCATTCTATAGGAGGTGGTGGGGAGGGTTTCGTGCTCCTCGGAGTCACCTAGTGCAG,10800 fluorescence intensity (a.u.)
17,CTCTGACCATATATCACGTTCTACGTCCAGGTCAAATCACCGGAGTCACCTAGTGCAG,8730 fluorescence intensity (a.u.)
18,GTGTAACTTGTTTTGCTAGGGTTTTTGATTGCTTTTTACTCGGAGTCACCTAGTGCAG,12000 fluorescence intensity (a.u.)
19,GGTTGGCTTCTTCTCGGTTTGTTCGTTCCTTGTGGTCGAGCGGAGTCACCTAGTGCAG,8240 fluorescence intensity (a.u.)
20,GGCTCGTGCACCTGCTCTCGTCTTTTCCACCGCTTTTTTTCGGAGTCACCTAGTGCAG,16800 fluorescence intensity (a.u.)
21,CGGGAGGGCGAGAGGGTTTTCGGAGCGGGAGGGGAAGATGCGGAGTCACCTAGTGCAG,15200 fluorescence intensity (a.u.)
